# Laboratory results reported in publication PMC7862700, “An all-to-all approach to the identification of sequence-specific readers for epigenetic DNA modifications on cytosine”.
# What was measured:
# Assay in all cases: DAPPL (digital affinity profiling via proximity ligation, sequencing); 10 mM Tris-HCl pH 7.5, 50 mM NaCl, 1 mM DTT, 4% glycerol, room temperature, 30 min; GST-TFs on glutathione beads, 16-mer random dsDNA library, 0.1% formaldehyde crosslink after washing; high values mean tight binding
# FLI1 = molecular target: T1, FLI1 (Homo sapiens, UniProt Q01543 1-452); conditions: protein: recombinant; tags: N-terminal GST; dsDNA, one strand shown
# T1 sequence: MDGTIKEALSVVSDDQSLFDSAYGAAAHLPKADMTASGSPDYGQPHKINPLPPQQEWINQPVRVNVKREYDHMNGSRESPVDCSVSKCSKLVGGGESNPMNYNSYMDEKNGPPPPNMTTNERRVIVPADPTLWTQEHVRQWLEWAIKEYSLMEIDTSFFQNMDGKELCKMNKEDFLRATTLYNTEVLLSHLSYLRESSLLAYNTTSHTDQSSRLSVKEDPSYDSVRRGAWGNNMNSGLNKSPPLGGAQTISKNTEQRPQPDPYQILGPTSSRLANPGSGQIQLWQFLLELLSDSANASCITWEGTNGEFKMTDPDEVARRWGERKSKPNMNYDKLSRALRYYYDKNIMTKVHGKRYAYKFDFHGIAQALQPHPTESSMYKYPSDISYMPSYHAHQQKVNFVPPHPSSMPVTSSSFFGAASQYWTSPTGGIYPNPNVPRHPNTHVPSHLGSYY
# Outline: (§1)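 A tag-only sample was pooled with DNA-barcoded human transcription factors that had been expressed in yeast as GST fusions and captured on glutathione beads. The pools were incubated for 30 min at room temperature with 200 nmole of a random double-stranded 16-mer DNA library in Tris/NaCl/DTT/glycerol buffer, then washed, crosslinked with 0.1% formaldehyde, proximity-ligated (BsaI/T4 ligase, 1 h, 37 °C), PCR-amplified and sequenced on an Illumina NextSeq500. Binding signal is each hexamer's read frequency for a factor divided by its frequency for the tag-only sample.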
# ELK1 = molecular target: T2, ELK1 (Homo sapiens, UniProt P19419 1-428); conditions: protein: recombinant; tags: N-terminal GST; dsDNA, one strand shown
# T2 sequence: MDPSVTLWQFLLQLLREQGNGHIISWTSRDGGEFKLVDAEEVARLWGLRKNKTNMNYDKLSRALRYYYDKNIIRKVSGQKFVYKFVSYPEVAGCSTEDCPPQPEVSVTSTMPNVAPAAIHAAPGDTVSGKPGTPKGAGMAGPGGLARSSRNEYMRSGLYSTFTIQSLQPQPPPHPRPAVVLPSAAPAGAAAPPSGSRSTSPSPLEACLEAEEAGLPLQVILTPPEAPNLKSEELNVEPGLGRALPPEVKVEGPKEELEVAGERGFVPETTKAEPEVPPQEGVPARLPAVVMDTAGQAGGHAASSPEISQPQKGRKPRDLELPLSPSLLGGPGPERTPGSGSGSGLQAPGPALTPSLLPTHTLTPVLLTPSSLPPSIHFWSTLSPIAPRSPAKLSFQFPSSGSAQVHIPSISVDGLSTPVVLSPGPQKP
# Outline: as §1
# GABPA = molecular target: T3, GABPA (Homo sapiens, UniProt Q06546 1-454); conditions: protein: recombinant; tags: N-terminal GST; dsDNA, one strand shown
# T3 sequence: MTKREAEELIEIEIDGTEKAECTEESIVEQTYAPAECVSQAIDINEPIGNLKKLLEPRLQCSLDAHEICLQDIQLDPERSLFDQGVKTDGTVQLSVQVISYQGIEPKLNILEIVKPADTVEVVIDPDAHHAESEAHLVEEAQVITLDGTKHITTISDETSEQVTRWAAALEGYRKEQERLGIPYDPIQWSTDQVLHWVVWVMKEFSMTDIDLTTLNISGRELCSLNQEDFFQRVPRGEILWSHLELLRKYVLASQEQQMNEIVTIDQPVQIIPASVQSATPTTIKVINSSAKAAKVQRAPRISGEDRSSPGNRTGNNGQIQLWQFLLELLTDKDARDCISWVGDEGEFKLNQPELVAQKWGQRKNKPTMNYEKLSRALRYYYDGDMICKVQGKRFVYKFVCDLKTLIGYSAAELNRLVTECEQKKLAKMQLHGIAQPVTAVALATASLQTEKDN
# Outline: as §1
# ERG = molecular target: T4, ERG (Homo sapiens, UniProt P11308 1-479); conditions: protein: recombinant; tags: N-terminal GST; dsDNA, one strand shown
# T4 sequence: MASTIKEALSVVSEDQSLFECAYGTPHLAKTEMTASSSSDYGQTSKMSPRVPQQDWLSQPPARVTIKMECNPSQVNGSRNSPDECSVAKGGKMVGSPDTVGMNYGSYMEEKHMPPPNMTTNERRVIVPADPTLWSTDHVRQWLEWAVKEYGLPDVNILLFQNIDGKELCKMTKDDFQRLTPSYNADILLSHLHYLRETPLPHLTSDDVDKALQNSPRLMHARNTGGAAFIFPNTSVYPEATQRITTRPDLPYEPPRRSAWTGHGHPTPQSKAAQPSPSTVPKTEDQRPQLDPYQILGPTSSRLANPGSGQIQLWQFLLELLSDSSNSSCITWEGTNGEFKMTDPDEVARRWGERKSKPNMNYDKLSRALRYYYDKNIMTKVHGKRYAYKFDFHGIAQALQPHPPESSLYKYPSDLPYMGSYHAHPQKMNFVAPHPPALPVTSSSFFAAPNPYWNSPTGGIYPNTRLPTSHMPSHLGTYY
# Outline: as §1
# ELF1 = ELF1 (Homo sapiens, UniProt P32519 1-619); conditions: protein: recombinant; tags: N-terminal GST; dsDNA, one strand shown
# Outline: as §1
# EHF = molecular target: T5, EHF (Homo sapiens, UniProt Q9NZC4 1-300); conditions: protein: recombinant; tags: N-terminal GST; dsDNA, one strand shown
# T5 sequence: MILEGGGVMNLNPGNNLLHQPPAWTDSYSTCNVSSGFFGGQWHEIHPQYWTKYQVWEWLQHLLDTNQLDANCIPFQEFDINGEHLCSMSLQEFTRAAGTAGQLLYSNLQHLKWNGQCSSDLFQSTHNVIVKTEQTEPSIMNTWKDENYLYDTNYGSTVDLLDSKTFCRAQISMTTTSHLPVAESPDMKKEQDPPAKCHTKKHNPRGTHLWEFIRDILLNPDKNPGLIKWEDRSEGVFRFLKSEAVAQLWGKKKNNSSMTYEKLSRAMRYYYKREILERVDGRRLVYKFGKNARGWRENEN
# Outline: as §1
# SPI1 = SPI1 (Homo sapiens, UniProt P17947 1-270); conditions: protein: recombinant; tags: N-terminal GST; dsDNA, one strand shown
# Outline: as §1
# SPIB = SPIB (Homo sapiens, UniProt Q01892 1-262); conditions: protein: recombinant; tags: N-terminal GST; dsDNA, one strand shown
# Outline: as §1
# ELK3 = molecular target: T6, ELK3 (Homo sapiens, UniProt P41970 1-407); conditions: protein: recombinant; tags: N-terminal GST; dsDNA, one strand shown
# T6 sequence: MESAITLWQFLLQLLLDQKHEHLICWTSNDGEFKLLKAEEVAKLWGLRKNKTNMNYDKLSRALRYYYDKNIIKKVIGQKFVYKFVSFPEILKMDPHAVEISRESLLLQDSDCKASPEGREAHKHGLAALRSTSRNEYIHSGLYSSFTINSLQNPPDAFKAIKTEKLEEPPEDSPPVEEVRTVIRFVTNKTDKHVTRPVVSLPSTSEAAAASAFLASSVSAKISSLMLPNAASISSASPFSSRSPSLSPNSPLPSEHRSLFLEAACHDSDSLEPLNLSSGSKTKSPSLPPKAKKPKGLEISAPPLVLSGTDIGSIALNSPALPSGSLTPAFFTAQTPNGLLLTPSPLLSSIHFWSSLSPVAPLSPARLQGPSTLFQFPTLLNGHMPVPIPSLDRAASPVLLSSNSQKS
# Outline: as §1
# FEV = molecular target: T7, FEV (Homo sapiens, UniProt Q99581 1-238); conditions: protein: recombinant; tags: N-terminal GST; dsDNA, one strand shown
# T7 sequence: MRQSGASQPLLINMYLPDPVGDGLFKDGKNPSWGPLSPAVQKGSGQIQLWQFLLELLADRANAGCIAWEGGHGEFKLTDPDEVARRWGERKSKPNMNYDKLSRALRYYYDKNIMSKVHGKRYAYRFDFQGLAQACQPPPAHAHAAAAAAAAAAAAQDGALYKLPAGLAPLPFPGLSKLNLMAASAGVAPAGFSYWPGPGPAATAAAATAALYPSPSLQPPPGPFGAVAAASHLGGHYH
# Outline: as §1
# ETV5 = ETV5 (Homo sapiens, UniProt P41161 1-510); conditions: protein: recombinant; tags: N-terminal GST; dsDNA, one strand shown
# Outline: as §1
# HSF1 = HSF1 (Homo sapiens, UniProt Q00613 1-529); conditions: protein: recombinant; tags: N-terminal GST; chain copies: 3; dsDNA, one strand shown
# Outline: as §1
# SPIC = molecular target: T8, SPIC (Homo sapiens, UniProt Q8N5J4 1-248); conditions: protein: recombinant; tags: N-terminal GST; dsDNA, one strand shown
# T8 sequence: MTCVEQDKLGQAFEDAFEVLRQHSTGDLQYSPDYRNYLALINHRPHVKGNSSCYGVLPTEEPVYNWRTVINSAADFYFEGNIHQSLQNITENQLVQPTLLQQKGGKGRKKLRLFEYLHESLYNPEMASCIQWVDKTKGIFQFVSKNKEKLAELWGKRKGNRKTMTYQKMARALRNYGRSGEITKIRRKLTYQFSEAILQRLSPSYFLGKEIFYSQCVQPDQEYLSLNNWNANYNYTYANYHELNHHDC
# Outline: as §1
# ELF4 = ELF4 (Homo sapiens, UniProt Q99607 1-663); conditions: protein: recombinant; tags: N-terminal GST; dsDNA, one strand shown
# Outline: as §1
# ELK4 = molecular target: T9, ELK4 (Homo sapiens, UniProt P28324-2 1-405); conditions: protein: recombinant; tags: N-terminal GST; dsDNA, one strand shown
# T9 sequence: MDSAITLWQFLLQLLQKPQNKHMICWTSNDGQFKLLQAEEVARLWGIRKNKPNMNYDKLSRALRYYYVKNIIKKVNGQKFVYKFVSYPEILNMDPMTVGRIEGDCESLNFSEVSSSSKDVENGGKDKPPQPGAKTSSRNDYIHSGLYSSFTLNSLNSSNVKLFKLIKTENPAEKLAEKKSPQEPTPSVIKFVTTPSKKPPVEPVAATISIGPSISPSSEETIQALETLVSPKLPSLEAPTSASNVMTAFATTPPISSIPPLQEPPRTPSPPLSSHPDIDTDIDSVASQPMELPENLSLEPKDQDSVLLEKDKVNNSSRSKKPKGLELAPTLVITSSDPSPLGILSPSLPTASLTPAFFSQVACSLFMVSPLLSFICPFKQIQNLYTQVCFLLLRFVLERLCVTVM
# Outline: as §1
# ETV2 = molecular target: T10, ETV2 (Homo sapiens, UniProt O00321 1-342); conditions: protein: recombinant; tags: N-terminal GST; dsDNA, one strand shown
# T10 sequence: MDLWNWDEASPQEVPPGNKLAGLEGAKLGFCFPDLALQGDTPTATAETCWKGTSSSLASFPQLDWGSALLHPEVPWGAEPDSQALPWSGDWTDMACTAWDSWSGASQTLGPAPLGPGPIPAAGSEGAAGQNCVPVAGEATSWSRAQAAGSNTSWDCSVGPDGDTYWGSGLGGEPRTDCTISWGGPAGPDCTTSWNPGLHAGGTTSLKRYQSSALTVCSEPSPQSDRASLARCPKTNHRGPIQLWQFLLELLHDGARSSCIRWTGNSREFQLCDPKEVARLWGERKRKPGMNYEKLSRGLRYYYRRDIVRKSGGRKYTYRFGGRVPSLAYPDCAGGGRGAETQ
# Outline: as §1
# ELF3 = molecular target: T11, ELF3 (Homo sapiens, UniProt P78545 1-371); conditions: protein: recombinant; tags: N-terminal GST; dsDNA, one strand shown
# T11 sequence: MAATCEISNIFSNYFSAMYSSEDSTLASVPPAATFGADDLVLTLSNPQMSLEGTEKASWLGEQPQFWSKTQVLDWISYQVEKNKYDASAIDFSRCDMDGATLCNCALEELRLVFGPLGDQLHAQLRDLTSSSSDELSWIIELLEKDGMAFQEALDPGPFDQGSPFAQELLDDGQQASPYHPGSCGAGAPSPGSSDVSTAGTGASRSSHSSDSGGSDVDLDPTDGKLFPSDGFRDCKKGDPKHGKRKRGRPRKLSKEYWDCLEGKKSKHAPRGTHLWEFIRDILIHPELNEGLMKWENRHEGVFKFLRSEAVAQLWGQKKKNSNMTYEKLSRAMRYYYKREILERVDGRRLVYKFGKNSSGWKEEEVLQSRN
# Outline: as §1
# CRX = CRX (Homo sapiens, UniProt O43186 1-299); conditions: protein: recombinant; tags: N-terminal GST; dsDNA, one strand shown
# Outline: as §1
# ETV1 = ETV1 (Homo sapiens, UniProt P50549 1-477); conditions: protein: recombinant; tags: N-terminal GST; dsDNA, one strand shown
# Outline: as §1
# Sequence of ELF4 (Q99607 whole entry): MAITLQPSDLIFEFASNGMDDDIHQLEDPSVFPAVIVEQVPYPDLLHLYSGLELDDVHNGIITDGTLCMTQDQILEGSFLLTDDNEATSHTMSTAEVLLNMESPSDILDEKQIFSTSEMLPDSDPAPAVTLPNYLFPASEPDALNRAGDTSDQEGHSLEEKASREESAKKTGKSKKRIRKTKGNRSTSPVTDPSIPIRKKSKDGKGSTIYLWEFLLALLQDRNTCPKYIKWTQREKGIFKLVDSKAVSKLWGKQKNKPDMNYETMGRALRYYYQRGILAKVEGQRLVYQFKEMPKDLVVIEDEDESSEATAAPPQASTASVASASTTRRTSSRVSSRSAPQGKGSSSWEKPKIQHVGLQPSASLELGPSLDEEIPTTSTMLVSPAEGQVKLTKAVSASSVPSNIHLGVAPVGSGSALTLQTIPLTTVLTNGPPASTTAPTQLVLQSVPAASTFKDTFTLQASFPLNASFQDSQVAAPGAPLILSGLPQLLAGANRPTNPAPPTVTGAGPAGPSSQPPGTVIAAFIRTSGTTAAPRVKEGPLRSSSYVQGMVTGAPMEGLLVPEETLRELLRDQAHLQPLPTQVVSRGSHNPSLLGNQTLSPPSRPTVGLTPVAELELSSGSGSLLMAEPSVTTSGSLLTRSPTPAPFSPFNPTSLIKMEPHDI
# Sequence of SPIB (Q01892 whole entry): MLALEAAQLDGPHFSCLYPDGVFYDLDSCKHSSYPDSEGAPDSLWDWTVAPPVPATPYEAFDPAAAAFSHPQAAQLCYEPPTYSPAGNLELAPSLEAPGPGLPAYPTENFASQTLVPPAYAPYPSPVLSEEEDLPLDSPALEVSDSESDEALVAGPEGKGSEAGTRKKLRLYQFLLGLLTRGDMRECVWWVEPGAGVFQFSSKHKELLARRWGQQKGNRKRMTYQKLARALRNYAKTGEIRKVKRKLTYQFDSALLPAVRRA
# Sequence of ETV1 (P50549 whole entry): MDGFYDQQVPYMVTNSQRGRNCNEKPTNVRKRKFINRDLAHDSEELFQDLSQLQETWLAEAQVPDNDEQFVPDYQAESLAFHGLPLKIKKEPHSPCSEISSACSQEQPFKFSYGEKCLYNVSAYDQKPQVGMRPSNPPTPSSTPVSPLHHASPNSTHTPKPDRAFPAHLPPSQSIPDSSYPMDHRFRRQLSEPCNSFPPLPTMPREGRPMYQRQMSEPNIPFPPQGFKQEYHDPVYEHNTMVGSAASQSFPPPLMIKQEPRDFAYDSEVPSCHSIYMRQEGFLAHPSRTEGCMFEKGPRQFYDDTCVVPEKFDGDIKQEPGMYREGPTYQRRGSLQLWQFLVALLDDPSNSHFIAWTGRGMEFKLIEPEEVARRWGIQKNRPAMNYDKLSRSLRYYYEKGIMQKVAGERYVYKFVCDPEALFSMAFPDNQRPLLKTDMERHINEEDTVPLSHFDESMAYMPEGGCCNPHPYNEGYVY
# Sequence of ELF1 (P32519 whole entry): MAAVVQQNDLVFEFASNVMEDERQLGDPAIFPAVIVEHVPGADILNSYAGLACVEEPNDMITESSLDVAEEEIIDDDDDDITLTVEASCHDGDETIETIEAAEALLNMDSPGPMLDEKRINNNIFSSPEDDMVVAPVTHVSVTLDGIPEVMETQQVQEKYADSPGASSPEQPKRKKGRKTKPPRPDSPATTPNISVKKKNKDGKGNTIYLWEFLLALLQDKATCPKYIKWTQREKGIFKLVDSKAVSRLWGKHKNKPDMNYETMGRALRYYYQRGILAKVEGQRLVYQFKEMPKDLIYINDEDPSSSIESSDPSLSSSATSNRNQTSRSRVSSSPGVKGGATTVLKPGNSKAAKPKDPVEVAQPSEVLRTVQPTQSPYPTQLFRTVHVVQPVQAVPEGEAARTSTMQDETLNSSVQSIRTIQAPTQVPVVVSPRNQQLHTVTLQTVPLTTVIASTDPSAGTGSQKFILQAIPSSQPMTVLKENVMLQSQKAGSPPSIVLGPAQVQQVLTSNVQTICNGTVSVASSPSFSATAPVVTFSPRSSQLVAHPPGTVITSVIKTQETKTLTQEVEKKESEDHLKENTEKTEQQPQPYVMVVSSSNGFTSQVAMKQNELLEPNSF
# Sequence of ETV5 (P41161 whole entry): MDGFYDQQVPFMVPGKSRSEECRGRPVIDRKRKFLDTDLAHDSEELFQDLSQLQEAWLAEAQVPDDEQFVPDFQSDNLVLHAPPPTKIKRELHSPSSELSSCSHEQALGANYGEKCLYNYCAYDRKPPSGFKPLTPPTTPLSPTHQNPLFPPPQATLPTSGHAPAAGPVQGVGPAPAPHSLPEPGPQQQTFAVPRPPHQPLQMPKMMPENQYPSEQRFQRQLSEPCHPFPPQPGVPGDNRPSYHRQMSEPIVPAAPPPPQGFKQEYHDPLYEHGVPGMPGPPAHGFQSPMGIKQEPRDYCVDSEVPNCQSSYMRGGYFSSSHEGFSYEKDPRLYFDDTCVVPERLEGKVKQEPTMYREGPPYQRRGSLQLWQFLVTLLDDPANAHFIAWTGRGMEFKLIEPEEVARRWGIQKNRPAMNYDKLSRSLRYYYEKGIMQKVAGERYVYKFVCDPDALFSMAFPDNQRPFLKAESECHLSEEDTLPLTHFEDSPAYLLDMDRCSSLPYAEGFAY
# Sequence of CRX (O43186 whole entry): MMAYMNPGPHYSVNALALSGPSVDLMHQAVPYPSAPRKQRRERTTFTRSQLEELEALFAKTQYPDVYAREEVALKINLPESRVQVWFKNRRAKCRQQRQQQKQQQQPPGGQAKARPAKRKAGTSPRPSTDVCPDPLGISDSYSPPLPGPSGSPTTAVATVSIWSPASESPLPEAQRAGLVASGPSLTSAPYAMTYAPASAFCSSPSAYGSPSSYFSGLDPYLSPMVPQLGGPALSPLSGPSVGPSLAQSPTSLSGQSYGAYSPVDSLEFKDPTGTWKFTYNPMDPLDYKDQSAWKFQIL
# Sequence of HSF1 (Q00613 whole entry): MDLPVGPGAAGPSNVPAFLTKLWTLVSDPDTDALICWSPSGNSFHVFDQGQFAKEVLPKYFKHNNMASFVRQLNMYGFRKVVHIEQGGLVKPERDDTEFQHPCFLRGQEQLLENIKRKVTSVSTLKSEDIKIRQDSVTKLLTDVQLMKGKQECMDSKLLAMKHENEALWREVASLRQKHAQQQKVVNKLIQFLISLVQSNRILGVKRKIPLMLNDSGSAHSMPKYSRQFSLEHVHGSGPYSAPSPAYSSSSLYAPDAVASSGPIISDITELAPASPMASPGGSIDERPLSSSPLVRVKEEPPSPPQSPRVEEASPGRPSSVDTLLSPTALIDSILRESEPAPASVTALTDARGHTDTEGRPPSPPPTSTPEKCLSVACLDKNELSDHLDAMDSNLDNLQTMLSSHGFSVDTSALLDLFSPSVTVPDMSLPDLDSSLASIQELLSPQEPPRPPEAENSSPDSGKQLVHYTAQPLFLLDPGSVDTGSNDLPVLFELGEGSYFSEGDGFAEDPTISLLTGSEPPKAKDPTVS
sequence,measurement,setting,value
GAAATC,binding signal,FLI1,"1.38 fold enrichment (6-mer frequency, TF over GST control)"
same,binding signal,ELK1,"1.47 fold enrichment (6-mer frequency, TF over GST control)"
same,binding signal,GABPA,"1.34 fold enrichment (6-mer frequency, TF over GST control)"
same,binding signal,ERG,"1.65 fold enrichment (6-mer frequency, TF over GST control)"
same,binding signal,ELF1,"1.36 fold enrichment (6-mer frequency, TF over GST control)"
same,binding signal,EHF,"1.53 fold enrichment (6-mer frequency, TF over GST control)"
same,binding signal,SPI1,"1.4 fold enrichment (6-mer frequency, TF over GST control)"
same,binding signal,SPIB,"1.55 fold enrichment (6-mer frequency, TF over GST control)"
same,binding signal,ELK3,"1.42 fold enrichment (6-mer frequency, TF over GST control)"
same,binding signal,FEV,"2.32 fold enrichment (6-mer frequency, TF over GST control)"
same,binding signal,ETV5,"1.58 fold enrichment (6-mer frequency, TF over GST control)"
same,binding signal,HSF1,"1.23 fold enrichment (6-mer frequency, TF over GST control)"
same,binding signal,SPIC,"1.48 fold enrichment (6-mer frequency, TF over GST control)"
same,binding signal,ELF4,"1.42 fold enrichment (6-mer frequency, TF over GST control)"
same,binding signal,ELK4,"1.31 fold enrichment (6-mer frequency, TF over GST control)"
same,binding signal,ETV2,"1.45 fold enrichment (6-mer frequency, TF over GST control)"
same,binding signal,ELF3,"1.27 fold enrichment (6-mer frequency, TF over GST control)"
same,binding signal,CRX,"1.26 fold enrichment (6-mer frequency, TF over GST control)"
same,binding signal,ETV1,"1.5 fold enrichment (6-mer frequency, TF over GST control)"
